From the supplement of paper PMC10338343
± gives the standard deviation. In all, about 8,200 sequences were measured (“pre-steady-state target cleavage rate”: median about 0.024, highest 2% from about 1.3 on). Shown is part of a subset that was picked to be rich in the highest values.

Test system: MIWI (PIWIL1) piRISC loaded with L1MC piRNA (30 nt)
Assay: pre-steady-state target cleavage rate (min^-1); MIWI and MILI are mouse PIWI proteins and EfPiwi is from a freshwater sponge; tags in brackets are library labels; higher = faster piRNA-guided slicing of the target
Conditions: guide: L1MC piRNA 5'p-UAACUAAAUACUAUGCAAGCUGUAGGUCCU
Outline: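 Cleave-'n-Seq reactions paired 0.1 nM transcribed, DNA-blocked target RNA library with 1 nM active affinity-purified piRISC holding one synthetic guide, plus or minus 500 nM GTSF1 partner protein, in HEPES–potassium acetate buffer at 33 °C for 0–8 or 0–960 min. After sequencing of uncleaved targets and normalisation to depth and weakly complementary targets, the pre-steady-state cleavage rate was taken from a burst-and-steady-state fit. Three trials were pooled, and k3 was capped at 0.0001 min^-1.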

[1] = auxiliary factor: 500 nM mouse GTSF1
[2] = auxiliary factor: none (no GTSF1)

| Sequence | pre-steady-state target cleavage rate [1] | pre-steady-state target cleavage rate [2] |
| --- | --- | --- |
| UCCACCUACUGCUUGCAAAGUAUUUAGUUA | 0.623 ± 0.025 | 0.0305 ± 0.0052 |
| UCCUCCUACAGCUUGCAUUGUAUUAAGUUA | 0.309 ± 0.026 | 0.00813 ± 0.0024 |
| UCCUCGAUCAGCUUGCAUAGUAUUUAGUUA | 1.58 ± 0.056 | 0.0718 ± 0.013 |
| UGGACCUCAGCUUGCAUAGUAUUUAGUUA | 1.43 ± 0.094 | 0.055 ± 0.011 |
| AGGACCUACAGCUUGCAUAGAAUUUAGUUA | 0.559 ± 0.044 | 0.0408 ± 0.011 |
| UCCUGGUACAGCUUACAUAGUAUUUAGUUA | 0.749 ± 0.056 | 0.0246 ± 0.0048 |
| UCCACCGACAGCUUGCAUAGUAUUUAGUUA | 1.04 ± 0.043 | 0.0616 ± 0.011 |
| UCCACCUUGUGCUUGCAUAGUAUUUACAAA | 0.0809 ± 0.013 |  |
| UGAGACCUACAGCUUGCAUAGUAUUUAGUUA | 1.49 ± 0.1 | 0.0826 ± 0.015 |
| AGGUCCUACAGCUUGGAUAGUAUUUAGUUA | 1.39 ± 0.072 | 0.079 ± 0.014 |
| UCCACCACAGCUUGCAUAGUAUUUAGUUA | 0.992 ± 0.035 | 0.0505 ± 0.0088 |
| UGGACCUACUGCUUGCAUAGUAAUUAGUUA | 0.866 ± 0.04 | 0.033 ± 0.0084 |
| UCCAGCUACAGCUUGGAUAGUAUUUAGUUA | 1.31 ± 0.12 | 0.0456 ± 0.0069 |
| UCCUGGAUCAGCUUGCAUAGUAUUUAGUAA | 0.96 ± 0.047 | 0.0287 ± 0.0064 |
| UCCUGGAUGUCGAACGUAACUAUUUACUUA | < 0.0001 |  |
| UCCUGCUACAGCUUGCAUAGUAUUUAGUUG [g2:g25:cont:t1G] | 0.229 ± 0.019 | 0.0367 ± 0.0072 |
| ACGACCUACAGCUUGCAUAGUAUUUAGAUA | 0.62 ± 0.044 | 0.0521 ± 0.011 |
| UCGACCUUCAGCUUGCAAAGUAUUUAGUUA | 1.33 ± 0.045 | 0.0401 ± 0.0087 |
| UCCUGGUACAGCUUGCAUAGUAUUAUCAAA [g7:g24:cont:t1A] | 0.124 ± 0.024 |  |
| UCCUGCUACAGCUUGCAUAGUAUUUUGUAA | 0.274 ± 0.043 | 0.009 ± 0.0031 |

| Sequence | pre-steady-state target cleavage rate [1] | pre-steady-state target cleavage rate [2] |
| --- | --- | --- |
| UCCUGCAACAGCUUGCAUUGUAUUUAGUUA | 0.964 ± 0.068 | 0.0397 ± 0.01 |
| UCCACCUACAGCUUGUAUAGUAUUUAGUUA | 1.18 ± 0.048 | 0.0524 ± 0.0091 |
| AGGACCUACUGCUUGCUUAGUAUUUAGUUA | 1.39 ± 0.087 | 0.05 ± 0.01 |
| UCCUCCUACUGCUAGCAUAGUAUUUAGUUA | 0.871 ± 0.033 | 0.0164 ± 0.0031 |
| UCCUGAUACAGCUUGCAUAGUAUUUAGUUA | 1.15 ± 0.046 | 0.0816 ± 0.017 |
| UCCACCUACAGCUUGCAUAGUAUUUCAGUUA | 0.691 ± 0.081 | 0.0139 ± 0.0037 |
| UCGACCUACAGCUUGCAUAGUAUUUAGAUA | 0.564 ± 0.043 | 0.0299 ± 0.0074 |
| UGGACCUACAGCUUGCAUACUUUUUAGUUA | 0.0337 ± 0.0046 | 0.00745 ± 0.0014 |
| UCCUGCUACAGCUUGCAUAGUAAUUUCAAA | 0.278 ± 0.074 |  |
| UCCUGGAUGUCGAUGCAUAGUAUUGAGUUA | 0.02 ± 0.006 |  |
| UCCUGGUUCAGCUUGCAUAGUUUUUAGUUA | 0.242 ± 0.031 | 0.0386 ± 0.0094 |
| UCGACCUACAGCUUGCAUAGUUAUUUAGUUA | 0.0764 ± 0.016 | 0.00495 ± 0.0031 |
| UGGACGAUCAGCUUGCAUAGUAUUUAGAAA | 0.499 ± 0.048 | 0.0141 ± 0.0042 |
| UCCUGGAUGUGCUUGCAAAGUUUUUAGUUA | 0.00751 ± 0.0037 | 0.00575 ± 0.002 |
| AGGACCUACAGGAAGCAUAGUAUUUACAAA | 0.32 ± 0.064 |  |
| UCCUGCUACACGAUGCAUAGUAUUUAGUAA | 0.396 ± 0.032 |  |
| AGGACGUACAGCUUGCUUAGUAUUUAGUUA | 1.31 ± 0.055 | 0.0487 ± 0.0095 |
| AGGAACUACAGCUUGCAUAGUAUUUAGUUA | 1.3 ± 0.041 | 0.0918 ± 0.016 |
| UCCUGGAUGAGCUUGCAUAGUAUUAUGUUA | 0.194 ± 0.027 | 0.0102 ± 0.0042 |
